# From ChEMBL document CHEMBL2218924, “A broad activity screen in support of a chemogenomic map for kinase signalling research and drug discovery” (Biochem J, 2013)
# Target: Ribosomal protein S6 kinase alpha-6 (Homo sapiens) (UniProt Q9UK32)
# Conditions: at 1 µM
# Ribosomal protein S6 kinase alpha-6 (Homo sapiens), sequence (Q9UK32 whole entry): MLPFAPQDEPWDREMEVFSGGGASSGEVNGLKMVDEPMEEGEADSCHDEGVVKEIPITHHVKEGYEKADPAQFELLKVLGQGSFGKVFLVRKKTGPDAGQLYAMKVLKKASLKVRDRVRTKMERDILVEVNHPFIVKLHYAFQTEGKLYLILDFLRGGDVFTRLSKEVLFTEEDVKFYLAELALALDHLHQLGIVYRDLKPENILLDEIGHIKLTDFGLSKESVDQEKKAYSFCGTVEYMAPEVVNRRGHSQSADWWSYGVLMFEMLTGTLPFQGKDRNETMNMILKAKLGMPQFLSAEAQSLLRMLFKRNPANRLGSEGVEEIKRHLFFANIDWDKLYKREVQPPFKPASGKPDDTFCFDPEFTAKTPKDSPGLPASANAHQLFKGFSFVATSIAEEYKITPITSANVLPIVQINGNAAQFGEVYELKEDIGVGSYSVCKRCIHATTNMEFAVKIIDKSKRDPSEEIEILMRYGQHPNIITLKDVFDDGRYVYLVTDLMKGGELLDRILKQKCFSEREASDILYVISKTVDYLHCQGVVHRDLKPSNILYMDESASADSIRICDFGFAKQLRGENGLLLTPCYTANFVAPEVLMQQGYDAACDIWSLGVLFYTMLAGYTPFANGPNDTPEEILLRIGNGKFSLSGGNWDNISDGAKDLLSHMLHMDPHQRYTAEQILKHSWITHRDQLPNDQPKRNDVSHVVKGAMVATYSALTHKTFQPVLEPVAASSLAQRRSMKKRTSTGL
row,SMILES,residual activity
1,N#Cc1c(NC(=O)c2cccc3ccccc23)sc2c1CCCC2,92%
2,CC(C)[C@H](CO)Nc1nc(Nc2cc(N)cc(Cl)c2)c2ncn(C(C)C)c2n1,18%
3,CCCCc1c(-c2ccc(O)cc2)[nH]c2nccnc12,86%
4,O=C(Nc1nc2ccccc2n1CCN1CCOCC1)c1cccc([N+](=O)[O-])c1,108%
5,O=C1Nc2ccccc2/C1=C\c1c(Cl)[nH]c2ccccc12,51%
6,O=C1C(Cl)=C(N2C(=O)CCC2=O)C(=O)c2ccccc21,92%
7,CCOC(=O)c1c(C)[nH]c(/C=C2\C(=O)Nc3ccccc32)c1C,88%
8,COc1cc2nccc(Oc3ccc(NC(=S)NC(=O)c4ccccc4C)cc3)c2cc1OC,88%
9,Cn1sc(=O)n(Cc2ccccc2)c1=O,95%
10,COc1ccc(-c2cnc3c(-c4ccsc4)cnn3c2)cc1,100%
11,COc1cc2ncnc(Nc3cccc(Cl)c3)c2cc1OC,123%
12,NC(=O)c1ccc(-c2nc(-c3ccc4c(c3)OCCO4)c(-c3ccccn3)[nH]2)cc1,90%
13,O=S(=O)(c1cccc2cnccc12)N1CCCNCC1,85%
14,CC(C)(C)c1nc2c3ccc(F)cc3c3c(=O)[nH]ccc3c2[nH]1,42%
15,O=C(NC(NC(=S)Nc1ccc(F)c([N+](=O)[O-])c1)C(Cl)(Cl)Cl)C(c1ccccc1)c1ccccc1 (stereo not given),80%
16,O=C1Cc2c([nH]c3ccc([N+](=O)[O-])cc23)-c2ccccc2N1,64%
17,N#C/C(=C1/Nc2ccccc2S1)c1ccnc(NCCc2cccnc2)n1,63%

# Target: Ribosomal protein S6 kinase alpha-6 (Homo sapiens) (UniProt Q9UK32)
# Conditions: at 10 µM
row,SMILES,residual activity
1,N#Cc1c(NC(=O)c2cccc3ccccc23)sc2c1CCCC2,90%
2,CC(C)[C@H](CO)Nc1nc(Nc2cc(N)cc(Cl)c2)c2ncn(C(C)C)c2n1,6%
3,Fc1ccc(-c2nc3n(c2-c2ccncc2)CCS3)cc1,92%
4,CCCCc1c(-c2ccc(O)cc2)[nH]c2nccnc12,84%
5,O=C(Nc1nc2ccccc2n1CCN1CCOCC1)c1cccc([N+](=O)[O-])c1,80%
6,O=C1Nc2ccccc2/C1=C\c1c(Cl)[nH]c2ccccc12,33%
7,O=C1C(Cl)=C(N2C(=O)CCC2=O)C(=O)c2ccccc21,99%
8,CCOC(=O)c1c(C)[nH]c(/C=C2\C(=O)Nc3ccccc32)c1C,90%
9,COc1cc2nccc(Oc3ccc(NC(=S)NC(=O)c4ccccc4C)cc3)c2cc1OC,123%
10,Cn1sc(=O)n(Cc2ccccc2)c1=O,93%
11,O=C(c1ccccc1)c1ccc(N2CCOCC2)cc1O,130%
12,COc1ccc(-c2cnc3c(-c4ccsc4)cnn3c2)cc1,136%
13,COc1cc2ncnc(Nc3cccc(Cl)c3)c2cc1OC,64%
14,O=S(=O)(c1cccc2cnccc12)N1CCCNCC1,49%
15,Nc1nccc(-c2c(-c3ccc(F)cc3)ncn2C2CCNCC2)n1,70%
16,CC(C)(C)c1nc2c3ccc(F)cc3c3c(=O)[nH]ccc3c2[nH]1,37%
17,O=C(NC(NC(=S)Nc1ccc(F)c([N+](=O)[O-])c1)C(Cl)(Cl)Cl)C(c1ccccc1)c1ccccc1 (stereo not given),94%
18,O=C1Cc2c([nH]c3ccc([N+](=O)[O-])cc23)-c2ccccc2N1,38%
19,N#C/C(=C1/Nc2ccccc2S1)c1ccnc(NCCc2cccnc2)n1,63%

# Target: Mitogen-activated protein kinase 14 (Homo sapiens) (UniProt Q16539)
# Conditions: at 1 µM
# Mitogen-activated protein kinase 14 (Homo sapiens), sequence (Q16539 whole entry): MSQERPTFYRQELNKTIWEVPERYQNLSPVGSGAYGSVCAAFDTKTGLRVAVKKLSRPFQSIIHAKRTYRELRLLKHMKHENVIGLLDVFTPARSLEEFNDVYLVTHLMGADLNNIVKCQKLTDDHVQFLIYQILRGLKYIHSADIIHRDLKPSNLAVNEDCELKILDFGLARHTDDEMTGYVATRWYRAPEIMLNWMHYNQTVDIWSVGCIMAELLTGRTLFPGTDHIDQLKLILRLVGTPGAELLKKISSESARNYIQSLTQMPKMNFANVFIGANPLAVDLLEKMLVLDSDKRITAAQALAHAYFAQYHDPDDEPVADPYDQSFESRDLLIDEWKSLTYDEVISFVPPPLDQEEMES
row,SMILES,residual activity
1,Fc1ccc(-c2nc3n(c2-c2ccncc2)CCS3)cc1,16%
2,CCCCc1c(-c2ccc(O)cc2)[nH]c2nccnc12,100%
3,O=C1C(Cl)=C(N2C(=O)CCC2=O)C(=O)c2ccccc21,86%
4,N#C/C(=C\c1ccc(O)c(O)c1)C(=O)NCc1ccccc1,72%
5,COc1cc2nccc(Oc3ccc(NC(=S)NC(=O)c4ccccc4C)cc3)c2cc1OC,82%
6,Cn1sc(=O)n(Cc2ccccc2)c1=O,87%
7,Nc1ncnc2c1cnn2-c1ccccc1,83%
8,O=c1c(-c2ccc(F)cc2)c(-c2ccncc2)[nH]n1-c1ccc(Cl)cc1,3%
9,O=C(c1ccccc1)c1ccc(N2CCOCC2)cc1O,79%
10,COc1ccc(-c2cnc3c(-c4ccsc4)cnn3c2)cc1,81%
11,COc1cc2ncnc(Nc3cccc(Cl)c3)c2cc1OC,56%
12,NC(=O)c1ccc(-c2nc(-c3ccc4c(c3)OCCO4)c(-c3ccccn3)[nH]2)cc1,77%
13,COc1ccc(Cl)cc1NC(=O)Nc1cc(C)nc2ccccc12,82%
14,O=C(O)/C=C/c1cc(Br)c(Br)c(Br)c1Br,77%
15,CC(C)(C)c1nc2c3ccc(F)cc3c3c(=O)[nH]ccc3c2[nH]1,73%
16,CC(C)N(CCC(=O)c1ccc2ccccc2c1)Cc1ccccc1,81%
17,N#C/C(=C1/Nc2ccccc2S1)c1ccnc(NCCc2cccnc2)n1,76%

# Target: Mitogen-activated protein kinase 14 (Homo sapiens) (UniProt Q16539)
# Conditions: at 10 µM
row,SMILES,residual activity
1,CC(C)[C@H](CO)Nc1nc(Nc2cc(N)cc(Cl)c2)c2ncn(C(C)C)c2n1,95%
2,Fc1ccc(-c2nc3n(c2-c2ccncc2)CCS3)cc1,3%
3,CCCCc1c(-c2ccc(O)cc2)[nH]c2nccnc12,88%
4,O=C1Nc2ccccc2/C1=C\c1c(Cl)[nH]c2ccccc12,45%
5,O=C1C(Cl)=C(N2C(=O)CCC2=O)C(=O)c2ccccc21,92%
6,N#C/C(=C\c1ccc(O)c(O)c1)C(=O)NCc1ccccc1,102%
7,COc1cc2nccc(Oc3ccc(NC(=S)NC(=O)c4ccccc4C)cc3)c2cc1OC,68%
8,Cn1sc(=O)n(Cc2ccccc2)c1=O,87%
9,O=c1c(-c2ccc(F)cc2)c(-c2ccncc2)[nH]n1-c1ccc(Cl)cc1,0%
10,O=C(c1ccccc1)c1ccc(N2CCOCC2)cc1O,83%
11,COc1cc2ncnc(Nc3cccc(Cl)c3)c2cc1OC,25%
12,NC(=O)c1ccc(-c2nc(-c3ccc4c(c3)OCCO4)c(-c3ccccn3)[nH]2)cc1,37%
13,COc1ccc(Cl)cc1NC(=O)Nc1cc(C)nc2ccccc12,91%
14,O=C(O)/C=C/c1cc(Br)c(Br)c(Br)c1Br,90%
15,CC(C)(C)c1nc2c3ccc(F)cc3c3c(=O)[nH]ccc3c2[nH]1,69%
16,CC(C)N(CCC(=O)c1ccc2ccccc2c1)Cc1ccccc1,79%
17,N#C/C(=C1/Nc2ccccc2S1)c1ccnc(NCCc2cccnc2)n1,41%
